Most compounds without a hit are left out; they make up all but 1.8% or so of the library.
LYPLA1 inh = LYPLA1 inhibitors, primary screen, counter-screen for PME1 inhibitor project, biochemical, fluorescence polarization, FP-Rh probe ABPP. 320,000 tested, 0.16% active. inhibition, % at 5.9 µM. Acyl-protein thioesterase 1 (Homo sapiens), O75608. recombinant LYPLA1;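 active = inhibition above the mean of all tested compounds plus 3 SD, set per campaign, cut at about 14% in these data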;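 note: inhibitors block serine hydrolase probe labeling of LYPLA1 so polarization falls; 0% = enzyme with DMSO and 100% = wells lacking LYPLA1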
GSTO1 inh = inhibitors of recombinant GSTO1, primary screen, counter-screen for RBBP9 inhibitor project, biochemical, fluorescence polarization; activity-based probe fluorescence polarization; inhibition, % at 5.96 µM; Glutathione S-transferase omega-1 (Homo sapiens), P78417; 300,000 tested, 1.1% active;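 active = inhibition above the campaign mean inhibition plus 3 SD, cut at about 35% in these data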;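 note: 0% = GSTO1-1 with DMSO and 100% = wells lacking GSTO1-1 enzyme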
PME-1 inh = PME-1 inhibitors via competitive probe labeling, primary screen, biochemical, fluorescence polarization, FP-Rh probe, HTS; 320,000 tested, 0.53% active; recombinant PME-1; AID 2130, 2009; inhibition, % at 5.9 µM; Protein phosphatase methylesterase 1 (Homo sapiens), Q9Y570;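 active = inhibition above the campaign mean of all compounds plus 3 SD, cut at about 26% in these data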;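 note: competitive labeling of PME-1 active site by serine hydrolase directed probe; 0% = PME-1 with DMSO and 100% = wells lacking PME-1 enzyme; inhibitors block probe labeling so polarization falls and inhibition rises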
Target sequence (Q9Y570 whole entry, looked up): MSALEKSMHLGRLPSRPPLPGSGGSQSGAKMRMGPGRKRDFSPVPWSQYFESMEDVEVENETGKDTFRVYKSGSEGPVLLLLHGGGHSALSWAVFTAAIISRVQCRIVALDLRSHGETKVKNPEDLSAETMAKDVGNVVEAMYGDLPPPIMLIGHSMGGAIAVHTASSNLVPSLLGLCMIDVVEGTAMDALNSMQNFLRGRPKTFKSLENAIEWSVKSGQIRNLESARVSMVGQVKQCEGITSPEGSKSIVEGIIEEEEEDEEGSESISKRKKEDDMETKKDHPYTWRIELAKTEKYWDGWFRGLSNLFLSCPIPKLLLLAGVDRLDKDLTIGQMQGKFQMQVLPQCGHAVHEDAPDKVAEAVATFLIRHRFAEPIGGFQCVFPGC
PAD4 inh = human PAD4 inhibitors, primary screen, biochemical, fluorescence polarization, 1536-well format; Protein-arginine deiminase type-4 (Homo sapiens), Q9UM07; recombinant PAD4, RCA probe fluorescence polarization; inhibition, % at 6.36 µM; 330,000 tested, 0.41% active;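 active = percent inhibition above a cutoff equal to the mean of all tested compounds plus 3 SD, cut at about 15% in these data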;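 note: 0% = PAD4 with RCA probe and DMSO and 100% = probe without PAD4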
Fam108B counter = mouse Fam108B serine hydrolase inhibitors, primary screen, counter-screen for RBBP9 inhibitor project, biochemical, fluorescence polarization | 300,000 tested, 0.33% active | inhibition, % at 9.51 µM | AID 1947, 2009 | recombinant Fam108B, FP-Rh probe fluorescence polarization;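 active = inhibition above the screen mean inhibition plus 3 SD, computed separately per campaign, cut at about 18% in these data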;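 note: inhibitors lower polarization as less probe binds the enzyme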
LYPLA2 inh = LYPLA2 inhibitors, primary screen, counter-screen for PME1 inhibitor project, biochemical, fluorescence polarization, FP-Rh probe ABPP; recombinant LYPLA2; inhibition, % at 5.9 µM; 320,000 tested, 0.38% active; AID 2177, 2009;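 active = inhibition above the screen-wide mean plus 3 SD, limit set per campaign, cut at about 26% in these data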;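 note: 0% = LYPLA2 with DMSO and 100% = wells lacking LYPLA2 enzyme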
GSTO1 inh conf = GSTO1 inhibitor hit confirmation, counter-screen for RBBP9 inhibitor project, biochemical, fluorescence polarization, triplicate; shares compounds with GSTO1 inh; recombinant GSTO1, probe fluorescence polarization; inhibition, % at 5.96 µM; 2,400 tested, 54% active; AID 2176, 2009;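 active = inhibition above the primary screen's cutoff, its mean inhibition plus 3 SD, cut at about 35% in these data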;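 note: loss of polarization as inhibitors block binding of rhodamine sulfonate ester activity probe; 0% = GSTO1 with DMSO and 100% = wells lacking GSTO1 enzyme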
GSTO1 recomb ABPP = inhibitors of purified human GSTO1, late-stage follow-up, biochemical, gel ABPP, SE-Rh probe, percent inhibition. recombinant GSTO1, gel ABPP SE-Rh probe fluorescence. shares compounds with GSTO1 inh. 130 tested, 30% active. inhibition, % at 1 µM;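 active = inhibition of the enzyme GSTO1 above about 75%, limit read from the data; inactive = inhibition below that limit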
The depositor's hits bear a star; . = no result shown.

SMILES	LYPLA1 inh	GSTO1 inh	PME-1 inh	PAD4 inh	Fam108B counter	LYPLA2 inh	GSTO1 inh conf	others
O=C(CSc1nc2ccccc2o1)N/N=C/c1ccc(O)c(O)c1	-5	57*	-3	2	1	-4	11
O=C1CC(CC(=O)N/N=C/c2ccccc2[N+](=O)[O-])=NN1	-3	52*	-6	14	-3	1	12
CCOc1ccc(-c2nnc(N)s2)cc1	3	-2	3	-2	-7	3	.
Cc1nn(-c2ccccc2)c(Cl)c1CN(C(=O)CCl)c1ccc(Cl)cc1	-1	82*	-4	14	2	-4	93*	GSTO1 recomb ABPP=88*
Cc1cccc(C(=O)NC2C(=O)NNC2c2ccc(Cl)cc2)c1 (stereo not drawn)	-2	44*	-2	-2	-2	1	5
O=C(CSc1ccccc1)NC1CCCCCC1	-1	14	-12	1	-1	3	.
CCc1cc[n+](-c2nc3ccccc3nc2C(=C=[N-])C#N)cc1	0	63*	6	0	3	6	32
Cn1c(N)c(C(=O)COC(=O)c2ccccc2C(=O)c2ccc(Cl)c([N+](=O)[O-])c2)c(=O)n(C)c1=O	.	.	.	1	.	.	.
COc1ccccc1N=Nc1nc(-c2ccccc2)c(-c2ccccc2)[nH]1	-9	-51	9	-1	5	-5	.
O=c1cc(CN2CCOCC2)c2ccc(O)c(O)c2o1	0	14	-2	-2	-4	-3	.
COc1ccc(C(=O)Cc2ccc3c(c2)OCO3)c(O)c1	-5	-5	-8	-2	2	6	.
Oc1ccc(CCNc2c3ccccc3nc3ccccc23)cc1O	7	48*	-25	1	18	8	5
COc1ccc(CCN2CC(C(=O)N(C)Cc3ccc(C)o3)CCC2=O)cc1 (stereo not drawn)	-3	-2	-2	6	6	0	.
COc1cccc(NC(=O)COC(=O)C2=NN(c3ccccc3)C(=O)CC2)c1	.	.	.	-3	.	.	.
CC(Oc1ccc(Cl)cc1Cl)C(=O)NC1=NN(c2ccccc2)C(=O)C1 (stereo not drawn)	-4	39*	7	9	3	-2	-2
CSc1nnc(N2C(=O)C(O)=C(C(=O)c3ccc(C)o3)C2c2ccc(C)cc2)s1 (stereo not drawn)	2	2	-1	-28	-1	1	.
O=C(Cc1ccccc1)NCC(=O)OCC(=O)c1ccc(OC(=O)c2ccccc2)cc1	2	0	-2	1	1	0	.
CC1(C)CC(=O)C(C=Nc2ccc(O)c(N=CC3=C(O)CC(C)(C)CC3=O)c2)=C(O)C1	-2	85*	-4	-13	-1	5	67*
O=C(c1ccc(N2CCN(C(=O)c3ccccc3Br)CC2)cc1)c1cccc(F)c1	-1	1	1	-2	-7	0	.
COc1ccc(/C=C2/C(=O)N(Cc3ccccc3)N=C2C)cc1	6	40*	1	4	0	6	7
O=C(CN1CCCCCC1)Nc1cc([N+](=O)[O-])ccc1Cl	10	57*	-10	0	0	18	14
O=[N+]([O-])c1ccccc1C1Nc2cccc3cccc(c23)N1	0	49*	6	-8	8	-1	15
C=CCN1c2ccccc2[C@]23C[C@@H](C(=O)OC)N(C(=O)c4cc(C)oc4C)C2=NC(C(=O)OC)=C(C(=O)OC)[C@H]13	1	6	15	1	0	8	.
CC(CCc1ccccc1)NC(=O)COC(=O)C1CCC(C(C)(C)C)CC1 (stereo not drawn)	-9	42*	-1	1	2	-5	31

Source: PubChem BioAssay (The Scripps Research Institute Molecular Screening Center)
